The source of these data is PubChem BioAssay AID720697 (Broad Institute, 2013).

Results with a measured potency or affinity are listed apart. Results filed as inconclusive are left out. Calls of active or inactive are those of the source.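 The calls were made as follows: active = signal loss with fitted half-maximal concentration at or below twice the top valid tested dose in every test run; inconclusive = runs disagree, flat 30 to 70% signal loss, or poor fit; inactive = all runs flat, opposite direction, or potency beyond limit.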

A short description of this assay: general mammalian cell viability loss – inhibitor set, cherry-pick, set 2, cytotoxicity control for miR-122 modulator project, dose response (AID 720697). The following applies: HEK293T viability, CellTiter-Glo luminescence, 48 h; series mostly up to 26 µM. In general terms: ATP-based viability assays read luminescence as a measure of living cells.
`C[C@@H]1CN([C@H](C)CO)S(=O)(=O)c2ccc(/C=C/c3ccccc3)cc2O[C@@H]1CN(C)C(=O)c1cccnc1`: the call was inactive. `Cc1cc(C)nc(NS(=O)(=O)c2ccc(NC(=S)NC(=O)C3CCCC3)cc2)n1`: the outcome was inactive.

For `CN1C(=O)c2cc(NC(=O)c3cccc(F)c3)ccc2OC[C@H]2O[C@H](CC(=O)NC3CCC3)CC[C@H]21`, the outcome was inactive.

For `O=C(Nc1ccc(F)cc1)N1C[C@H]2[C@@H](c3ccccc31)[C@H](CO)N2C(=O)c1ccncc1`, the outcome was inactive. `COc1ccc(NC(=O)N(C)C[C@@H]2Oc3cc(C#CCC(C)C)ccc3S(=O)(=O)N([C@@H](C)CO)C[C@@H]2C)cc1`: the result was inactive.

For `CC(=O)N(C)C[C@@H]1[C@@H](c2ccc(-c3cccc(C#N)c3)cc2)[C@H](CO)N1C(C)=O`, the molecule was called inactive.

Consider `C/C=C/c1ccc([C@H]2[C@@H](CO)N(C(=O)C3CC3)[C@H]2CN(C)C(=O)CC2CC2)cc1`, for which the call was inactive.

In the case of `C/C=C/c1ccc([C@H]2[C@@H](CO)N(Cc3ccccn3)[C@H]2CNC(=O)CC)cc1`, the outcome was inactive.

On to `CCN(C[C@H]1[C@H](c2ccccc2)[C@H](CO)N1C(=O)COC)S(C)(=O)=O`, for which the call was inactive. The entry for `C/C=C/c1ccc2c(c1)O[C@H](CN(C)C(=O)Cc1cccnc1)[C@H](C)CN([C@H](C)CO)S2(=O)=O` is “inactive”. Turning to `COc1cccc(S(=O)(=O)N(C)C[C@@H]2Oc3cc(C4=CCCC4)ccc3S(=O)(=O)N([C@H](C)CO)C[C@@H]2C)c1`, the molecule was classed as inactive. `CCN(C[C@H]1[C@H](c2ccccc2)[C@@H](CO)N1S(C)(=O)=O)C(=O)C1CC1`: the call was inactive.
